SMILES strings stand for the structures. This is part of a sample that, as a whole, favours compounds with a hit. Of some 79,000 tested, about 15% had one in any assay. Unmarked numbers belong to inactive results. Activity calls are given as the source filed them. Cut-off read from the data, not from the text of the source: active = growth inhibition above about 70%; inactive = the rest.

Assay [1] can be described thus: NCI Yeast Anticancer Drug Screen. Data for the rad50 strain (AID 155).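 Note: 0% = growth of vehicle-only cultures of the same strain.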 Particulars: S. cerevisiae rad50 strain growth inhibition, hits give high values. In outline:
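Cells are treated with compound, grown, and their growth is then scored against vehicle-only cultures of the same repair-deficient yeast strain.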

Assay [2] can be described thus: NCI Yeast Anticancer Drug Screen. Data for the mec2-1 strain (AID 157). Particulars: S. cerevisiae mec2-1 strain, hits give high values. An outline of the steps: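 Cells of the genetically defined mec2-1 yeast strain are incubated with test compound. Inhibition of growth is calculated against vehicle-treated controls.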
A short description of assay [3]: NCI Yeast Anticancer Drug Screen. Data for the sgs1 mgt1 strain (AID 161).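 Note: 0% = growth of cultures given vehicle only.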 As to conditions: S. cerevisiae sgs1 mgt1 strain, hits give high values. In outline:
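Mutant yeast exposed to compound; growth scored against vehicle-only wells.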

A short description of assay [4]: NCI Yeast Anticancer Drug Screen. Data for the cln2 rad14 strain (AID 165).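 Note: 0% = growth equal to vehicle treated cultures.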 As to conditions: S. cerevisiae cln2 rad14 strain, hits give high values. An outline of the steps:
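The screen exposed genetically defined yeast (cln2 rad14) to test compounds and scored growth inhibition relative to vehicle-treated controls.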

The nature of assay [5]: NCI Yeast Anticancer Drug Screen. Data for the bub3 strain (AID 167). As to conditions: S. cerevisiae bub3 mutant strain, hits give high values. In outline: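 Part of a panel of yeast mutants defective in DNA damage repair or cell cycle regulation. Each strain is grown with compound, and inhibition is calculated relative to solvent-treated cultures.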
Assay [6] is described as follows: NCI Yeast Anticancer Drug Screen. Data for the mlh1 rad18 strain (AID 175). Particulars: S. cerevisiae mlh1 rad18 strain growth inhibition, hits give high values. In outline: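 Compound-treated yeast growth, normalised to vehicle controls. Strain bears defined DNA repair mutations.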
Where [7] appears, read: at 5.0 µM (retest, dose inferred, filed as 0.5).
[8] abbreviates: at 50.0 µM (retest, dose inferred, filed as 5.0).

As for `C/C(=N\NC(=S)NC(C)(C)C)c1ccccn1`, the growth inhibition in assay [1] (setting [7]) was 20%; in assay [1] (setting [8]), 99% (active); in assay [1] (at 50.0 µM), 77% (active); in assay [2] (setting [7]), 13%; in assay [2] (setting [8]), 99% (active); in assay [2] (at 50.0 µM), 85% (active). Also, the growth inhibition in assay [3] (setting [7]) is 32%; in assay [3] (setting [8]) it was 99% (active); in assay [3] (at 50.0 µM), 90.5% (active); in assay [4] (setting [7]) it was 31%; in assay [4] (setting [8]), 99% (active); in assay [4] (at 50.0 µM) it was 89.5% (active). The growth inhibition in assay [5] (setting [7]) is 18%; in assay [5] (setting [8]), 99% (active); in assay [5] (at 50.0 µM), 90.2% (active); in assay [6] (setting [7]), 38%; in assay [6] (setting [8]), 98% (active); in assay [6] (at 50.0 µM), 91.2% (active).
Consider `CCCCCNc1ccc2c(cc1=O)C(NC(C)=O)CCc1cc(OC)c(OC)c(OC)c1-2` (stereo not drawn), for which the growth inhibition in assay [1] (setting [7]) is 16%; in assay [1] (setting [8]), 89% (active); in assay [1] (at 50.0 µM), 13.4%; in assay [2] (setting [7]) it was 10%; in assay [2] (setting [8]), 97% (active); in assay [2] (at 50.0 µM), 19.8%. Besides, the growth inhibition is 11% in assay [3] (setting [7]); 98% (active) in assay [3] (setting [8]); 18.2% in assay [3] (at 50.0 µM); 16% in assay [4] (setting [7]); 93% (active) in assay [4] (setting [8]); 71.7% (active) in assay [4] (at 50.0 µM). Besides, the growth inhibition is 21% in assay [5] (setting [7]); 97% (active) in assay [5] (setting [8]); 45.2% in assay [5] (at 50.0 µM); 19% in assay [6] (setting [7]); 95% (active) in assay [6] (setting [8]); 24.9% in assay [6] (at 50.0 µM).
With `OCC(O)C(O)C(O)C(O)c1cnn(-c2ccccc2)n1` (stereo not drawn), the growth inhibition is 3% in assay [1] (setting [7]); -4% in assay [1] (setting [8]); 10.8% in assay [1] (at 50.0 µM); -8% in assay [2] (setting [7]); -24% in assay [2] (setting [8]); 3.45% in assay [2] (at 50.0 µM). The growth inhibition is 3% in assay [3] (setting [7]); -5% in assay [3] (setting [8]); 15.2% in assay [3] (at 50.0 µM); -4% in assay [4] (setting [7]); -2% in assay [4] (setting [8]); 14.2% in assay [4] (at 50.0 µM). The growth inhibition was -3% in assay [5] (setting [7]); 2% in assay [5] (setting [8]); -1.3% in assay [5] (at 50.0 µM); -7% in assay [6] (setting [7]); -2% in assay [6] (setting [8]); 18.9% in assay [6] (at 50.0 µM).
For the compound `COc1ccc(C(c2ccc(OC)c(OC)c2)C(Cl)(Cl)Cl)cc1OC`, the growth inhibition was 3% in assay [1] (setting [7]); 94% (active) in assay [1] (setting [8]); 89.5% (active) in assay [1] (at 50.0 µM); 8% in assay [2] (setting [7]); 96% (active) in assay [2] (setting [8]); 93.4% (active) in assay [2] (at 50.0 µM). The growth inhibition in assay [3] (setting [7]) was 6%; in assay [3] (setting [8]), 95% (active); in assay [3] (at 50.0 µM) it was 94% (active); in assay [4] (setting [7]), 8%; in assay [4] (setting [8]), 94% (active); in assay [4] (at 50.0 µM) it was 86% (active). For the same compound, the growth inhibition in assay [5] (setting [7]) is 3%; in assay [5] (setting [8]) it was 97% (active); in assay [5] (at 50.0 µM) it was 88.5% (active); in assay [6] (setting [7]), 6%; in assay [6] (setting [8]), 94% (active); in assay [6] (at 50.0 µM), 92.4% (active).
For `O=[N+]([O-])c1ccc2c(c1)[nH]c1ccccc12`, the growth inhibition in assay [1] (setting [7]) is -138%; in assay [1] (setting [8]), 36%; in assay [1] (at 50.0 µM) it was 93.2% (active); in assay [2] (setting [7]) it was -45%; in assay [2] (setting [8]), -32%; in assay [2] (at 50.0 µM), 40.1%. For the same compound, the growth inhibition in assay [3] (setting [7]) is -65%; in assay [3] (setting [8]), -11%; in assay [3] (at 50.0 µM), 73.8% (active); in assay [4] (setting [7]), -57%; in assay [4] (setting [8]), -63%; in assay [4] (at 50.0 µM), 68.6%. For the same compound, the growth inhibition is -66% in assay [5] (setting [7]); -40% in assay [5] (setting [8]); 69.2% in assay [5] (at 50.0 µM); -139% in assay [6] (setting [7]); -10% in assay [6] (setting [8]); 89% (active) in assay [6] (at 50.0 µM).
As to `CC(C)c1c(P(=O)(c2ccccc2)c2ccccc2)n(C)c2ccccc12`, the growth inhibition in assay [1] (setting [7]) is 36%; in assay [1] (setting [8]) it was 99% (active); in assay [1] (at 50.0 µM), 83.4% (active); in assay [2] (setting [7]), -34%; in assay [2] (setting [8]), 98% (active); in assay [2] (at 50.0 µM), 89.5% (active). Moreover, the growth inhibition was -30% in assay [3] (setting [7]); 89% (active) in assay [3] (setting [8]); 77.8% (active) in assay [3] (at 50.0 µM); -4% in assay [4] (setting [7]); 98% (active) in assay [4] (setting [8]); 85.5% (active) in assay [4] (at 50.0 µM). For the same compound, the growth inhibition in assay [5] (setting [7]) is -25%; in assay [5] (setting [8]) it was 99% (active); in assay [5] (at 50.0 µM), 84.7% (active); in assay [6] (setting [7]), -27%; in assay [6] (setting [8]) it was 96% (active); in assay [6] (at 50.0 µM), 79.6% (active).
